PubChem BioAssay (NCATS)
Results filed as inconclusive are left out. Activity calls are given as the source filed them. Calls follow the shape of the dose curve; as a rule, active = well fitted curve in either direction with a large enough effect (not every such curve was filed as active); inconclusive = small, poorly fitted or top-dose-only effect, or another doubt; inactive = flat fitted curve, though single readings scatter.

Assay: NFAT Signaling Pathway (AID 444);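 also: carbachol stimulus at about its EC50 of 1 µM final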
Details: Jurkat NFAT-bla M1, carbachol, beta-lactamase ratio, 5 h; at 17.2 µM (top of the series) unless noted
Procedure, shortened: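 Jurkat cells with NFAT-driven β-lactamase reporter and co-expressed M1 receptor, stimulated with carbachol (final 1 uM, ~EC50), compound titration, 5 h at 37 °C. CCF4 loaded 1 h at RT; 460/530 nm ratio gave %activity and AC50.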
% is scaled to controls: 0 for no effect and ±100 for the full control effect.

SMILES	activity change, negative = inhibition
CCCSP1(=S)NCCCO1 (centres undefined)	2.72% (inactive)
CC1(C)NCCN2C(=O)CSC21 (centres undefined)	0.762% (inactive)
CCN(CC)c1ccc(N=Cc2c(O)n(-c3ccccc3C)c(=O)[nH]c2=O)cc1	-29.8% (inactive)
Cc1ccc(-n2c(O)c(C=NCCN3CCOCC3)c(=O)[nH]c2=O)cc1	13.7% (inactive)
CC(=NCCO)c1c(O)n(C)c(=O)n(C)c1=O	-3.31% (inactive)
CCN(CC)CCCC(C)N=C(c1ccccc1)c1c(O)n(C)c(=O)n(C)c1=O (centres undefined)	-29.5% (inactive)
O=c1c(C=NCCN2CCNCC2)c(O)n(C2CCCCC2)c(=O)n1C1CCCCC1	18.3% (inactive)
CC(=O)CC(C)(C)n1c[n+](C)nn1	-3.99% (inactive)
COC(=O)C(O)(c1c[nH]c2ccccc12)C(F)(F)F (centres undefined)	-8.45% (inactive)
C[C@@]12CC[C@H]3[C@@H](CCC4=CC(=O)CC[C@]43C)[C@H]1CCC2=O	9.12% [at 38 µM] (inactive)
CCCCNC(=O)Nc1ccc(C(O)(C(=O)OC)C(F)(F)F)cc1 (centres undefined)	26.8% (inactive)
CCN1C[C@]2(C)CC[C@@H](O)[C@]34[C@@H]5CC6[C@@H](OC)C[C@@](O)([C@H]5[C@@H]6O)[C@@H](C[C@@H]23)[C@H]14	6.29% [at 38 µM] (inactive)
CCN(CC)CCN=Cc1c(O)n(CCc2ccccc2)c(=O)[nH]c1=O	-1.81% (inactive)
CCCCSP1(=S)NCCCO1 (centres undefined)	1.86% (inactive)
CCCc1nc2ccccc2c(=O)n1-c1ccccc1OC	1.18% (inactive)
CCCCC1(CN2CCCC2=O)C(=O)NC(=O)NC1=O	-2.56% (inactive)
CC(=C1C(=O)c2ccccc2C1=O)N1CCN(CCN=Cc2c(O)n(C)c(=O)n(C)c2=O)CC1	-5.34% (inactive)
C[C@H]1CCCC(=O)CCCCCc2cc(O)cc(O)c2C(=O)O1	22.4% (inactive)
COC(=O)C(c1ccccc1)N1CCCCCC1 (centres undefined)	-19.7% (inactive)
NCC1(c2ccc3c(c2)OCCO3)CCCC1	-11.3% (inactive)
OC1(c2ccc(F)cc2)CCNC1 (centres undefined)	-14.3% (inactive)
CCOC(=O)[C@]1(C#N)[C@@H]2C=CC(C(C)=O)=CN2[C@@H](C(N)=O)[C@@H]1c1ccsc1	-15.2% (inactive)
O=c1[nH]c(=O)n(Cc2ccco2)c(O)c1C=NCCN1CCOCC1	-0.917% (inactive)
CC(C)(C)NC[C@H](O)c1ccccc1Cl	-15.3% [at 38 µM] (inactive)
CCCN(CC#CCO)CCC	3.75% (inactive)
CCCCCCn1c(O)c(C=NCCCn2ccnc2)c(=O)[nH]c1=O	-9.29% (inactive)
O=c1[nH]c(=O)n(Cc2ccco2)c(O)c1C=NCc1ccc2c(c1)OCO2	2.74% (inactive)
CCOc1ccc(-n2c(O)c(C=NCCN3CCNCC3)c(=O)[nH]c2=O)cc1	0.77% (inactive)
O=c1[nH]c(=O)n(Cc2ccccc2)c(O)c1C=NCCN1CCOCC1	-7.84% (inactive)
COCCOC(=O)c1c(N)n(Cc2ccco2)c2nc3ccccc3nc12	16.1% (inactive)

Assay: Stat Signaling Pathway (AID 446);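 also: ME-180 cervical cancer cells given 40 pM IL-6 alongside compound; SIE-controlled beta-lactamase reporter measured as 460/530 nm FRET emission ratio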
Details: ME-180 (cervical carcinoma) SIE beta-lactamase reporter, IL-6 stimulated, 5 h; series mostly up to 17.2 µM; activity, negative = inhibition: at the top concentration
Procedure, shortened: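 Compound effects on IL-6-induced STAT reporter activity were measured in ME-180 cells. After overnight culture, cells were co-treated with 40 pM IL-6 for 5 hrs before beta-lactamase substrate loading at room temperature.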

SMILES	activity, negative = inhibition
CCCSP1(=S)NCCCO1 (centres undefined)	-5.6% (inactive)
CC1(C)NCCN2C(=O)CSC21 (centres undefined)	4.62% (inactive)
CCN(CC)c1ccc(N=Cc2c(O)n(-c3ccccc3C)c(=O)[nH]c2=O)cc1	-17.3% (inactive)
Cc1ccc(-n2c(O)c(C=NCCN3CCOCC3)c(=O)[nH]c2=O)cc1	5.59% (inactive)
CC(=NCCO)c1c(O)n(C)c(=O)n(C)c1=O	13.6% (inactive)
CCN(CC)CCCC(C)N=C(c1ccccc1)c1c(O)n(C)c(=O)n(C)c1=O (centres undefined)	12.6% (inactive)
O=c1c(C=NCCN2CCNCC2)c(O)n(C2CCCCC2)c(=O)n1C1CCCCC1	1.86% (inactive)
CC(=O)CC(C)(C)n1c[n+](C)nn1	0.428% (inactive)
COC(=O)C(O)(c1c[nH]c2ccccc12)C(F)(F)F (centres undefined)	1.27% (inactive)
C[C@@]12CC[C@H]3[C@@H](CCC4=CC(=O)CC[C@]43C)[C@H]1CCC2=O	-0.366% [at 38 µM] (inactive)
CCCCNC(=O)Nc1ccc(C(O)(C(=O)OC)C(F)(F)F)cc1 (centres undefined)	-4.09% (inactive)
CCN1C[C@]2(C)CC[C@@H](O)[C@]34[C@@H]5CC6[C@@H](OC)C[C@@](O)([C@H]5[C@@H]6O)[C@@H](C[C@@H]23)[C@H]14	12.5% [at 38 µM] (inactive)
CCN(CC)CCN=Cc1c(O)n(CCc2ccccc2)c(=O)[nH]c1=O	0.536% (inactive)
CCCCSP1(=S)NCCCO1 (centres undefined)	-3.59% (inactive)
CCCc1nc2ccccc2c(=O)n1-c1ccccc1OC	2.3% (inactive)
CCCCC1(CN2CCCC2=O)C(=O)NC(=O)NC1=O	2.4% (inactive)
CC(=C1C(=O)c2ccccc2C1=O)N1CCN(CCN=Cc2c(O)n(C)c(=O)n(C)c2=O)CC1	-5.54% (inactive)

SMILES	activity, negative = inhibition
CCCN1CCc2cccc3c2[C@@H]1Cc1ccc(O)c(O)c1-3	10.4% [at 38 µM] (inactive)
C[C@H]1CCCC(=O)CCCCCc2cc(O)cc(O)c2C(=O)O1	-18.6% (inactive)
COC(=O)C(c1ccccc1)N1CCCCCC1 (centres undefined)	9.12% (inactive)
NC(N)=Nc1ccc2[nH]c3c(c2c1)C[C@]1(O)[C@@H]2Cc4ccc(O)c5c4[C@]1(CCN2CC1CC1)[C@H]3O5	-18.3% [at 38 µM] (inactive)
NCC1(c2ccc3c(c2)OCCO3)CCCC1	5.07% (inactive)
OC1(c2ccc(F)cc2)CCNC1 (centres undefined)	5.46% (inactive)
CCOC(=O)[C@]1(C#N)[C@@H]2C=CC(C(C)=O)=CN2[C@@H](C(N)=O)[C@@H]1c1ccsc1	2.87% (inactive)
C[C@H](N[C@@H](C)CCc1ccccc1)[C@H](O)c1ccc(O)cc1	28.9% [at 38 µM] (inactive)
O=c1[nH]c(=O)n(Cc2ccco2)c(O)c1C=NCCN1CCOCC1	-4.3% (inactive)
CCCC[N+]1(C)[C@@H]2CC(OC(=O)[C@@H](CO)c3ccccc3)C[C@H]1[C@H]1O[C@H]12 (some centres undefined)	8.64% [at 38 µM] (inactive)
CC(C)(C)NC[C@H](O)c1ccccc1Cl	-5.97% [at 38 µM] (inactive)
CCCN(CC#CCO)CCC	6.82% (inactive)
CCCCCCn1c(O)c(C=NCCCn2ccnc2)c(=O)[nH]c1=O	-0.692% (inactive)
O=c1[nH]c(=O)n(Cc2ccco2)c(O)c1C=NCc1ccc2c(c1)OCO2	7.34% (inactive)
CCOc1ccc(-n2c(O)c(C=NCCN3CCNCC3)c(=O)[nH]c2=O)cc1	2.43% (inactive)
O=c1[nH]c(=O)n(Cc2ccccc2)c(O)c1C=NCCN1CCOCC1	9.69% (inactive)
COCCOC(=O)c1c(N)n(Cc2ccco2)c2nc3ccccc3nc12	4.83% (inactive)
